The results in this text go back to PubChem BioAssay AID504332 (National Center for Advancing Translational Sciences (NCATS), 2011).

Several values for one entry are separate records, joined by “and”; a condition that tells them apart may be missing. Equal entries are not always repeated. Out of some 350,000 compounds screened, about 31,000 (8.9%) were called active. Entries that show only a call come without a potency. About 15% were inconclusive and are not listed. Calls follow the shape of the dose curve; as a rule, active = well fitted inhibition curve with a large enough effect; inconclusive = small, poorly fitted or top-dose-only effect; inactive = no such curve, though single readings can be large or run the other way. Only a selection was taken, and actives are over-represented in it overall. Some structures have more than one record in an assay (separate samples or runs), and their calls can disagree.
Potency is read from the fitted curve at half-maximal effect.

Chain of Histone-lysine N-methyltransferase EHMT2 (Homo sapiens) (Q96KQ7 913-1193 limits assumed): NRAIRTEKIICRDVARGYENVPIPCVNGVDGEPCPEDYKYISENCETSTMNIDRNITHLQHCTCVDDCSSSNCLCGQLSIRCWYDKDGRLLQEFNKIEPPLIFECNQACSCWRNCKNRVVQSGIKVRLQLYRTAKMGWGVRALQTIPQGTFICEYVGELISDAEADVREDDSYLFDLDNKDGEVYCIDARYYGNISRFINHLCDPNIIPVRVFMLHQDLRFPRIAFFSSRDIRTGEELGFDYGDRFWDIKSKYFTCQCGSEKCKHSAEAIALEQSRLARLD

The experiment has as its target Histone-lysine N-methyltransferase EHMT2 (Homo sapiens) (UniProt Q96KQ7). Kind of experiment: qHTS Assay for Inhibitors of Histone Lysine Methyltransferase G9a. Also: nearly all actives have a fitted effect of over 75% in size. The conditions noted are these: G9a H3K9 monomethylation, AlphaScreen, 2 h; series mostly up to 59 µM. The essentials:
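G9a (20 nM) preincubated 15 min RT with compounds, then 500 nM biotinylated H3K9 peptide and 20 uM SAM added; 2 h RT reaction. Monomethyl-H3K9 product detected by AlphaScreen with anti-H3K9me1 antibody, streptavidin donor and anti-rabbit IgG acceptor beads.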
In general terms: qHTS replaces the single test concentration by a dilution series.
Turning to `Cc1ccccc1NC(=O)Cn1c(=O)n(CC2CCC(C(=O)NCCc3ccccc3)CC2)c(=O)c2ccccc21` (stereo not given), the Potency result was “inactive”.

For the compound `COc1ccc(NC(=O)c2cc(-c3ccc(C)cc3)on2)cc1`, the activity, negative = inhibition is -5.29% [at 0.501 µM] (inactive).

As to `COc1ccc(C=Nc2cccc3ncccc23)cc1`, the Potency result is “inactive”.

For `CC1CN(C2CCN(C(=O)COc3ccccc3)CC2)CC(C)O1` (stereo not given), the Potency was 8.91 µM (active).

As for `Cc1nn(CC(=O)N2CCN(c3cccc(C(F)(F)F)c3)CC2)c(=O)c2cc3sccc3n12`, the Potency result is “inactive”.

Regarding `CCOc1cccc2sc(N3CCN(C(=O)C4CC4)CC3)nc12`, the Potency result is “inactive”.

For the compound `COc1ccc(C2CC(c3ccccc3)=NN2C(=O)COC(=O)COc2ccccc2)cc1` (stereo not given), the Potency entry is “inactive”.

Regarding `O=C(CCS(=O)(=O)c1ccc2c(c1)NC(=O)CS2)NCc1ccccc1Cl`, the Potency entry is “inactive”.

Take `CCOC(=O)c1sc(NC(=O)COc2ncnc3ccccc23)c(C(=O)OCC)c1C`: the Potency entry was “inactive”.

Turning to `CS(=O)(=O)N1CCN=C1SCc1ccc(F)cc1`, the activity, negative = inhibition was 53.4% [at 102 µM] (inactive).

For the compound `CCCc1cc(=O)[nH]c(SCC(=O)Nc2sc3c(c2C#N)CCCC3)n1`, the Potency entry was “inactive”.

As to `O=C(NNC(=S)NCc1ccco1)C(c1ccccc1)c1ccccc1`, the Potency entry was “inactive”.

Take `COc1ccc(-c2cn3c(C)c(C(=O)Nc4cc(C)cc(C)c4)sc3n2)cc1`: the Potency result was “inactive”.

Take `CC(Oc1ccc(F)cc1)C(=O)Nc1ccccc1C(=O)NC1CC1` (stereo not given): the Potency result was “inactive”.

For `CCn1ccnc1CN1CCCC(C(=O)c2ccc3c4c(cccc24)CC3)C1` (stereo not given), the Potency was 35.5 µM (active).

Turning to `COC(=O)CN1C(=O)[C@H]2[C@@H](C3CC3)N3C(=O)CN(Cc4ccc(-c5ccccc5)cc4)C(=O)[C@@]3(Cc3ccccc3)[C@H]2C1=O`, the Potency entry was “inactive”.

In the case of `CCOc1ccc(-c2cc3nc(C4CCN(C(=O)OC(C)(C)C)CC4)c(C(=O)Nc4ccc(C(=O)OC)cc4)cn3n2)cc1`, the Potency entry is “inactive”.

Take `O=C(CN1CCC(O)(c2cccc(C(F)(F)F)c2)CC1)NCCc1ccccc1`: the Potency entry is “inactive”.

`Cc1[nH]c2ccccc2c1C(=O)CN1CC(C)CC(C)C1` (stereo not given): the Potency entry is “inactive”.

For `CCc1ccc(-c2cc3c(=O)n(CC(=O)NCCCN4CCN(Cc5ccccc5)CC4)nc(C)n3n2)cc1`, the Potency entry is “inactive”.

Consider `CCc1nn(CCCC(=O)Nc2ccc(C)cc2C)c(=O)c2cc3occc3n12`, for which the Potency result was “inactive”.

With `Cc1cccc(OCC(=O)N(Cc2ccc(C(C)C)cc2)Cc2ccco2)c1C`, the Potency result was “inactive”.

For the compound `Cc1cccc(N(Cc2ccccc2)C(=O)c2cc(S(=O)(=O)N3CCOCC3)ccc2F)c1`, the activity, negative = inhibition is -26.9% [at 102 µM] (inactive).

For the compound `O=C(Nc1ccccc1)c1cc2ccccc2[nH]1`, the Potency result was “inactive”.

`CC(=O)c1ccc(NC(=O)c2nc3nc(C)cc(C(F)F)n3n2)cc1`: the Potency entry is “inactive”.

In the case of `O=C(Cn1nnc2ccccc2c1=O)NCc1ccc(Cl)cc1`, the activity, negative = inhibition was 13.5% [at 102 µM] (inactive).

In the case of `C=CCn1c(SCC(=O)NCC2CCCO2)nc2sc(C)c(C)c2c1=O` (stereo not given), the Potency result was “inactive”.

Regarding `COc1cccc2sc(N(CCCN(C)C)C(=O)CCS(=O)(=O)c3ccccc3)nc12`, the Potency was 8.91 µM (active).

`CCCc1nc2c([nH]1)C(c1cccnc1)C(C#N)=C(N)O2` (stereo not given): the Potency result was “inactive”.

As to `Cc1cc(NC(=O)c2cccc(N3C(=O)CCC3=O)c2)no1`, the Potency entry is “inactive”.

As to `CCOc1ccc(CNC(=O)c2ccc3c(c2)nnn3C2CCCC2)cc1`, the Potency result was “inactive”.

On to `O=S(=O)(c1ccc(NC(=S)NN=C(C2CC2)C2CC2)cc1)N1CCOCC1`, for which the Potency was 1.78 µM (active).

As to `CS(=O)(=O)c1sc2nc(-c3ccccc3)cc(-c3ccccc3)c2c1N`, the Potency entry is “inactive”.

In the case of `Cn1c(=O)n(C)c2cc(S(=O)(=O)Nc3ccc(F)cc3)ccc21`, the Potency entry was “inactive”.

With `Cc1ccc(Cl)c(OCC(=O)N(C)CC(=O)Nc2ccc(N3CCOCC3)cc2)c1`, the activity, negative = inhibition was 10.6% [at 0.501 µM] (inactive).

As to `O=C(NN1C(=O)C2C3C=CC(C3)C2C1=O)c1ccco1` (stereo not given), the Potency is 12.6 µM (active).

Take `CC1CCC(N2CC(=O)N(CCC3=CCCCC3)C(c3ccc(F)cc3)C2=O)CC1` (stereo not given): the Potency result was “inactive”.

Turning to `COc1ccc(S(=O)(=O)Nc2cc3c(C(=O)OC(C)C)c(C)oc3c3ccccc23)cc1`, the Potency entry was “inactive”.

Take `COc1ccc(NC(=S)N2CCCC(CO)C2)c(OC)c1` (stereo not given): the Potency result was “inactive”.

Regarding `COc1ccc(-c2nn3c(=O)cc(CN4CCN(C(=O)c5ccc(OC)c(OC)c5)CC4)nc3s2)cc1`, the Potency entry was “inactive”.

Take `COc1cccc2c1cc1c(=O)n(CC(=O)N3CCN(c4ccccc4)CC3)nc(C)n12`: the Potency result was “inactive”.

`CCOC(=O)C1CCCN(S(=O)(=O)c2ccc3c(c2)C(C)(C)C(=O)N3C)C1` (stereo not given): the activity, negative = inhibition was -2.18% [at 102 µM] (inactive).

Take `COc1ccccc1CNC(=O)Cn1nc(C)c2nn(-c3ccc(Cl)cc3)c(C)c2c1=O`: the Potency result was “inactive”.

Consider `O=C(CCc1ccccc1)Nc1nn[nH]n1`, for which the Potency entry was “inactive”.

On to `COc1ccccc1Nc1c2c(nc3ccc(NC(=O)/C=C/c4cc(OC)c(OC)c(OC)c4)cc13)CCCC2`, for which the Potency is 14.1 µM (active).

For `O=C(Nc1ccccc1)N1CCN(C2c3ccccc3-c3ccccc32)CC1`, the Potency result is “inactive”.

Take `COc1ccc(S(=O)(=O)N2CCOCC2)cc1NC(=O)CSc1ncnc2ccccc12`: the activity, negative = inhibition was -0.39% [at 102 µM] (inactive).

Consider `COc1ccccc1NC(=O)c1oc2ccccc2c1NC(=O)C(C)C`, for which the Potency result was “inactive”.

Take `O=C(Nc1ccccc1-c1ccccc1)c1ccccc1[N+](=O)[O-]`: the Potency entry was “inactive”.

On to `Cc1ccc(S(=O)(=O)N(CC(=O)Nc2ccc(Cl)cc2Cl)c2ccccc2C)cc1`, for which the Potency result was “inactive”.

With `Cc1cc(NC(=O)CSC2=NS(=O)(=O)c3cc(Cl)ccc3N2)no1`, the Potency result was “inactive”.

With `Cc1cc(C)cc(OCC(=O)NC(C)c2ccccc2)c1` (stereo not given), the Potency is 79.4 µM (active).

Consider `O=S(=O)(c1ccccc1)c1nc(-c2ccccc2)oc1NCCCN1CCOCC1`, for which the Potency result was “inactive”.

Regarding `COc1cccc(OC)c1C(=O)NC(=S)NCc1ccco1`, the Potency entry was “inactive”.

Regarding `COCCCNC(=S)NC(=O)c1ccccc1`, the Potency entry was “inactive”.

With `C=CCn1c(SCn2nnc3ccccc3c2=O)nnc1-c1ccc(Cl)cc1`, the Potency is 44.7 µM (active).

`CCN1CCN(c2cc3nc(C)n(Cc4ccccc4)c(=O)c3cc2NC(=O)c2ccccc2F)CC1`: the Potency is 35.5 µM (active).

Turning to `CCOC(=O)N1CCN(CC(=O)n2c(C)c(C)c3ccccc32)CC1`, the Potency was 12.6 µM (active).

On to `CC(Sc1nnc(-c2cccs2)n1C1CC1)C(=O)NCC1CCCO1` (stereo not given), for which the activity, negative = inhibition was 29.1% [at 12.7 µM] (inactive).

For `O=C(COc1coc(CN2CCN(c3ccccc3)CC2)cc1=O)Nc1ccccc1F`, the activity, negative = inhibition is -28.5% [at 102 µM] (inactive).

On to `Cc1ccc2nc(-c3ccc(Br)cc3)cn2c1`, for which the activity, negative = inhibition was -9% [at 102 µM] (inactive).

Consider `CCN(CC)c1ccc(/C=N/NC(=O)CNC(=O)c2cccs2)cc1`, for which the Potency was 50.1 µM (active).

On to `Cc1cccc(-n2ccnc2SCC(=O)Nc2cc(C(F)(F)F)ccc2Cl)c1`, for which the Potency was 14.1 µM (active).

As to `CCOc1cc(/C=C2\SC(N3CCCC(C)C3)=NC2=O)ccc1O` (stereo not given), the Potency result is “inactive”.

As to `CCn1c(SCC(=O)NCC2CCCO2)nc2ccccc21` (stereo not given), the activity, negative = inhibition is 19.8% [at 12.7 µM] (inactive).

`CC1(C)SC2C(NC(=O)COc3ccccc3)C(=O)N2C1C(=O)O` (stereo not given): the Potency result is “inactive and 39.8 µM (active)”.

As to `Cc1ccc(-c2nc(Cn3c(=O)cc(-c4ccccc4)c4c(C)nn(C)c43)c(C)o2)cc1`, the Potency result is “inactive”.

For the compound `Oc1cccc(/C=N/Nc2ccc(Cl)nn2)c1O`, the Potency entry is “inactive”.

For `COc1cccc2cc(-c3nc(Cl)c4c5c(sc4n3)CC(C)CC5)c(=O)oc12` (stereo not given), the Potency result was “inactive”.

On to `CCN(C(=O)CSc1nnc(C)n2c1cc1occc12)c1ccccc1`, for which the Potency result is “inactive”.

Turning to `CCCCN(Cc1ccccc1)C(=O)C1CCN(Cc2sccc2C)CC1`, the Potency was 14.1 µM (active).

Turning to `Cc1ccc(NC(=O)CN2c3ccccc3S(=O)(=O)c3ccccc32)cc1F`, the Potency entry is “inactive”.

In the case of `O=C(O)/C=C/c1ccc(S(=O)(=O)N2CCCCCC2)cc1`, the Potency result is “inactive”.

Take `CN1CCN(c2ccc(S(=O)(=O)Nc3ccccc3)cc2[N+](=O)[O-])CC1`: the Potency result was “inactive”.

Consider `C=CCn1c(SCc2c(C)noc2C)nc2sc3c(c2c1=O)CCC(C)C3` (stereo not given), for which the Potency was 39.8 µM (active).

With `Cc1c(Cl)cccc1NC(=S)NCc1ccc2c(c1)OCO2`, the Potency result is “inactive”.

As for `Cc1ccccc1-c1nc(C#N)c(NCc2ccco2)o1`, the Potency was 39.8 µM (active).

With `Cc1cc(-c2ccc(/C=N/n3cnnc3)o2)c([N+](=O)[O-])cc1C`, the Potency was 50.1 µM (active).

For the compound `CCOc1ccc(C(CC(=O)O)NC(=O)Cc2ccccc2)cc1OC` (stereo not given), the Potency entry is “inactive”.

`Fc1ccc(COc2ccc(-c3nnco3)cc2)cc1`: the Potency entry is “inactive”.

For the compound `COc1ccccc1CNCc1ccc(C(=O)O)s1`, the Potency result was “inactive”.

For the compound `COc1ccc(C)cc1NC(=O)c1cc(-c2ccccc2)nc2c1cnn2C(C)C`, the activity, negative = inhibition is 0.616% [at 12.7 µM] (inactive).

In the case of `CCn1c(SCC(=O)Nc2sc(C)c(C)c2C#N)nnc1C1CC1`, the Potency result is “inactive”.

For the compound `CC(=O)c1ccc(S(=O)(=O)NCCC(=O)N2CCN(c3ccccn3)CC2)cc1`, the activity, negative = inhibition was -0.0681% [at 12.7 µM] (inactive).

Regarding `COc1cc(NC(=O)CN2C(=O)NC(C)(c3ccc(OC(F)F)cc3)C2=O)cc(OC)c1OC` (stereo not given), the Potency entry is “inactive”.

On to `CC(C)C(=O)Nc1ccc(C(=O)NNC(=O)c2cccs2)cc1`, for which the Potency result was “inactive”.

As for `Cc1nc2cc3c(cc2s1)OCO3`, the Potency entry was “inactive”.

Take `COc1ccc(-c2nn3c(-c4ccccc4)nnc3s2)cc1OC`: the Potency is 35.5 µM (active).

As to `Cc1cccc(NC(=O)CSc2nc3c(oc4ccccc43)c(=O)n2-c2ccc(F)cc2)c1`, the Potency result is “inactive”.

Turning to `Cc1ccccc1OCC(O)CN1CCN(c2ccccn2)CC1` (stereo not given), the Potency entry is “inactive”.

Take `COCCN(C(=O)COC(=O)Cc1cccc(OC)c1)c1c(N)n(Cc2ccccc2)c(=O)[nH]c1=O`: the activity, negative = inhibition is -40.6% [at 102 µM] (inactive).

As for `CCn1c2c(c(=O)n3ncc(C(=O)N4CCN(c5ccccc5)CC4)c13)CN(Cc1ccc(OC)cc1)CC2`, the Potency result is “inactive”.

For the compound `COc1ccc(S(=O)(=O)N2CCCCC2)cc1NC(=O)c1cc([N+](=O)[O-])ccc1N1CCOCC1`, the Potency entry was “inactive”.

Take `Cc1cc(NS(=O)(=O)c2ccc(NC(=O)c3cccnc3)cc2)nc(C)n1`: the activity, negative = inhibition was 2.52% [at 102 µM] (inactive).

Turning to `CCc1noc(C)c1C(=O)N1CCCSC1=Nc1ccccc1OC`, the Potency entry was “inactive”.
